TrxR1 substrate: is turned over as a substrate by rat TrxR1; O89049; AID 588456; purified TrxR1 substrate turnover, NADPH consumption readout; Potency, µM (top dose mostly 114 µM), for inactives: at the highest dose activity change, negative = substrate turnover; hit rate 0.01% among 390,000; further: on the % scale 0 is the no-effect control and ±100 the full control effect; nearly all actives have a fitted effect of over 50% in size
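Rat TrxR1, dispensed at 90 nM, was prereduced with 400 uM NADPH (final) for 5 min at ~22 deg C, then incubated with compound 15 min before 400 uM selenite. A first-read NADPH fluorescence drop versus no-compound background flagged substrates.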
Nrf2 block: inhibitors of Nrf2 signaling. A549 ARE-Fluc reporter, luciferase luminescence, 18-24 h. Potency, µM (top dose mostly 46 µM), without a hit: top-dose activity change, negative = inhibition, actives largely listed as inhibitors. hit rate 2.1% among 360,000. AID 504444; further: on the % scale 0 is the no-effect control and ±100 the full control effect; nearly all actives have a fitted effect of over 60% in size
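Reporter: ARE-Fluc in A549. Exposure: 18-24 h, 37 °C, 5% CO2, 5% FBS OPTI-MEM. Readouts: fluorescent cytotoxicity (CellTiter-Fluor), then luminescent Nrf2 signal after BugLite.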
TrxR1 inh: inhibitors of rat thioredoxin reductase 1. recombinant rTrxR1, NADPH fluorescence consumption, selenite substrate. Potency, µM (series often up to 114 µM), for inactives: top-dose activity change, negative = inhibition, hits mostly inhibitors. hit rate 1% among 390,000. AID 588453; further: on the % scale 0 is the no-effect control and ±100 the full control effect; nearly all actives have a fitted effect of over 65% in size
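Rat TrxR1 (90 nM in the dispensed reagent) was pre-reduced with 400 uM NADPH for 5 min at room temperature, then incubated with compound for 15 min. After 400 uM selenite was added, NADPH fluorescence (Ex 340/Em 450 nm) was followed for 8 min.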
A549 tox: kills or reduces viability of A549 cells in Nrf2 counter-screen | A549 ARE-Fluc cells, CellTiter-Fluor viability, 18-24 h | Potency, µM (highest dose often 46 µM), without a hit: at the top dose activity change, negative = cytotoxicity, most hits filed as inhibitors | hit rate 0.16% among 390,000 | AID 504648; further: on the % scale 0 is the no-effect control and ±100 the full control effect
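Cytotoxicity counterscreen: CellTiter-Fluor fluorescence was measured in A549 ARE_Fluc cells after 18-24 h of compound exposure in a concentration series. The subsequent BugLite luminescent read reports ARE-luciferase activity.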
Nrf2 activator: Nrf2 pathway activation; AREc32 ARE-luciferase reporter (MCF7-derived line), luminescence, 24 h; Potency, µM (highest dose often 46.1 µM), for the others: at the top dose activation, most hits filed as activators; hit rate 0.31% among 410,000; further: % of control where 0% means no effect; nearly all actives have a fitted effect of over 65% in size
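Luminescent ARE reporter assay in AREc32_Fluc cells: overnight plating at 37 deg C, 24 hr compound incubation, Steady-Glo added, 30 min RT before reading.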
GALK inh: inhibitors of human galactokinase; Potency, µM (series often up to 57.5 µM), without a hit: at the top dose activity change, negative = inhibition, hits mostly inhibitors; hit rate 0.007% among 270,000; Purified GALK, Kinase-Glo residual ATP luminescence; P51570; AID 1868; further: on the % scale 0 is the no-effect control and ±100 the full control effect
Target sequence (P51570 whole entry, looked up): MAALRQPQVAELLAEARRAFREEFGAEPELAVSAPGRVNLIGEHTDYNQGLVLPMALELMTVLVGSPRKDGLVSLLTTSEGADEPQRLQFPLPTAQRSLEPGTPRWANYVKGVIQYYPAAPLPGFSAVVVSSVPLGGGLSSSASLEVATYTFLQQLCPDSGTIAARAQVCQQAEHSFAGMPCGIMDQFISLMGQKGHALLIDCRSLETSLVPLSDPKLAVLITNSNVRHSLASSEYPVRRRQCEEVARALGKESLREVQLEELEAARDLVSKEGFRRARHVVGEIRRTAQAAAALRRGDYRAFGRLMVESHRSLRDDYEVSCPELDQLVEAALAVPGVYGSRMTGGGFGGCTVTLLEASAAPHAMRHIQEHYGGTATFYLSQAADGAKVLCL
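Quantitative HTS: GALK 5 nM, ATP 35 uM, galactose 100 uM, 1 h room temperature, then luciferase-based ATP detection.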
* = called active by the depositor; u = inconclusive; x = no result shown; [ ] = dose if it differs, or a comment. Hits are enriched below; roughly 3% of the tested compounds scored in any of these assays. The call rests on the fitted dose curve; in most records, active means well fitted curve in the direction sought with a large enough effect; inconclusive means small, poorly fitted or top-dose-only effect, or another doubt; inactive means no such curve, though single readings can be large; an effect the other way counts as inactive or inconclusive. Potency means the concentration at half of the fitted maximal effect.

SMILES	TrxR1 substrate	Nrf2 block	TrxR1 inh	A549 tox	Nrf2 activator	GALK inh
COc1ccc(CNC(=O)c2cc(-c3ccc(OC)c(OC)c3)nc3n[nH]c(-c4ccc(C)cc4)c23)cc1	11%[57.1 µM]	x	-17%[57.1 µM]	-12%	15%	x
O=C(Nc1ccc2nc(SCC(=O)N3CCCC3)sc2c1)c1cccc(Br)c1	8%	18µM*	33%	-27%	5%	x
O=C(COc1cccc(NC(=O)c2ccccc2)c1)c1ccccc1	-11%	21µM*	-12%	-15%	0%	0%
Cc1ccc(-c2nnc(Cc3ccc(Cl)cc3)o2)cc1	-1%	u	25%	u	1%	2%
O=C1Nc2ccccc2/C1=C/c1ccccc1F	-2%	14%	10%	1%	u	-1%
CC(=O)N1CCc2cc(S(=O)(=O)C(C)CC(=O)Nc3ccc(OC(F)(F)F)cc3)ccc21 (centres undefined)	-7%	12µM*	3%	-8%	-1%	-1%
Cc1cc(Br)c(S(=O)(=O)NCc2ccncc2)cc1C	0%	3.7µM*	1%	-19%	0%	-3%
CC(C)(C)OC(=O)NCc1ccc(CNC(=O)c2[nH]cnc2C(=O)N[C@@H](Cc2ccccc2)C(=O)OC(C)(C)C)cc1	-10%	23µM*	20%	-15%	5%	x
Cn1c(=O)c(=O)n(C)c2cc(N3CCCC3)c(NC(=O)c3ccccc3Cl)cc21	7%	20%	-15%	-5%	-1%	x
Cc1ccc(NCc2ccc(O)c3ncccc23)cc1	3%	u	0.5µM*	-16%	-1%	0%
Nc1nc(CSC(=S)N2CCN(c3ccccc3)CC2)nc(Nc2ccc(F)cc2)n1	0%[57.1 µM]	21µM*	-25%[57.1 µM]	-3%	4%	3%
Cc1sc2nc(C(C)C)nc(SCC(=O)NC3CC3)c2c1C	-8%	17%	-2%	0%	-1%	-1%
Cc1ccc(OCC(=O)N(Cc2ccco2)Cc2ccc(C)o2)cc1	-3%	-16%	10%	7%	4%	x
CCOc1ccccc1NC(=O)C1CCN(S(=O)(=O)Cc2ccccc2)CC1	122%	23µM*	-22%	-1%	0%	x
Nc1ccc(Cn2ccc3c4c(N)nc(N)nc4ccc32)cc1	13%[57.1 µM]	0.82µM*	15%[11.4 µM]	-15%	17%	x
O=c1c(Cl)c(Cl)cnn1Cc1ccccc1Cl	5%	10%	20µM*	-3%	u	1%
CC(=O)NC(CCS(C)(=O)=O)C(=O)Nc1cc(Cl)ccc1Cl (centres undefined)	0%[57.1 µM]	0%	11%[57.1 µM]	1%	-1%	0%
Cc1ccc(S(=O)c2ccc([N+](=O)[O-])c3nonc23)cc1 (centres undefined)	x	x	x	x	18µM*	x
Nc1nc(SCC(=O)Nc2cccc(C(F)(F)F)c2)n[nH]1	-2%	18µM*	1%	4%	1%	x
CCCCN(C)C(=O)c1ccc2c(c1)N(Cc1ccc(F)cc1)C(=O)c1ccccc1S2(=O)=O	-15%	16µM*	-6%	u	7%	x
COc1ccc(-c2nc(-c3ccc4c(c3)OCO4)[nH]c2-c2ccc(OC)cc2)cc1	68%	26µM*	-14%	u	1%	5%
O=C(C1CCC(Cn2c(=S)[nH]c3ccccc3c2=O)CC1)N1CCN(c2ccccn2)CC1 (centres undefined)	10%[57.1 µM]	18µM*	29%[57.1 µM]	u	0%	-1%
N#C/C(=N\Nc1cccc([N+](=O)[O-])c1)C(=O)c1ccc(Br)cc1	-20%	9.2µM*	6%[57.1 µM]	-22%	14%	-9%
COc1ccc(-c2nc3ccc(C(=O)NCC(OC)OC)cc3nc2-c2ccc(OC)cc2)cc1	19%[57.1 µM]	-7%	30%	-7%	0%	3%
O=C1c2ccccc2C(=O)N1c1noc2ccccc12	x	u	x	11%	x	x
SMILES	TrxR1 substrate	Nrf2 block	TrxR1 inh	A549 tox	Nrf2 activator	GALK inh
O=C(Cn1c(=O)n(Cc2ccccc2)c(=O)c2sc3ccccc3c21)Nc1ccc(F)cc1	5%	-25%	23%	-5%	1%	x
Cc1cc(=O)oc2cc(NC(=O)c3ccccc3C(=O)O)ccc12	39%[57.1 µM]	-4%	8%[57.1 µM]	-4%	0%	3%
COc1cccc(Nc2ncccc2C(=O)Nc2ccccc2)c1	-10%	21µM*	-1%	u	2%	-3%
CCOC(=O)c1c(NC(=O)/C=C/C(=O)O)sc(C)c1-c1ccc(C)c(C)c1	-14%	-15%	-17%	0%	u	-1%
Cc1cc(Cl)c(S(N)(=O)=O)cc1OCC(=O)NC1CCCCC1	1%	-4%	9%	3%	0%	-4%
COc1cccc(NC(=O)c2ccccc2Oc2ccccc2)c1	-8%	-25%	9%	1%	1%	x
CC(C)Cn1cnc2c(SCc3ccccc3Cl)nc(N)nc21	-16%	-28%	-11%	0%	5%	x
Cc1cc(/C=N/n2cnnc2)c(C)n1-c1ccc(OCc2ccccc2F)cc1	6%	u	20%	u	7%	-5%
COc1ccc(NC(=O)CSc2oc(-c3cccs3)nc2S(=O)(=O)c2ccc(Br)cc2)c(OC)c1	-5%	2%[9.27 µM]	u	-1%	0%	x
COc1ccc(-c2noc(CCCC(=O)NCCc3ccccc3)n2)cc1OC	-4%	23µM*	-12%	-3%	-1%	0%
COc1ccc(OC)c(-c2csc(NC(=O)Cc3ccccc3)n2)c1	-23%[57.1 µM]	18µM*	9%[57.1 µM]	-17%	3%	0%
Cc1ccc(C(=O)NCCSc2ccc(Cl)cc2)cc1S(=O)(=O)Nc1ccccc1	5%	15µM*	1%	u	3%	x
O=C(Nc1ccccc1C(F)(F)F)C1CCN(S(=O)(=O)c2ccccc2)CC1	2%	-1%	7%	0%	0%	x
Cc1ccc(NS(=O)(=O)c2cc(-c3cnc(C4CC4)o3)ccc2C)cc1Cl	-9%[57.1 µM]	x	-5%[57.1 µM]	-15%	-2%	x
O=C1c2ccc3c4c(ccc(c24)C(=O)N1CCCCO)C(=O)N(CCCCO)C3=O	3%	u	40%	18µM*	-2%	4%
CC(=O)N1CCCc2cc(S(=O)(=O)N(Cc3ccccc3)C(C)C)ccc21	2%[57.1 µM]	x	13%[57.1 µM]	-12%	3%	x
COC(=O)Cc1ccc(NC(=O)c2ccc(C(C)(C)C)cc2)cc1	-4%	2.1µM*	21%	u	-2%	4%
Brc1cccc[n+]1CCC[n+]1ccccc1Br	-12%	x	6.3µM*	x	x	x
COC(=O)c1ccc(C(=O)OC)c(NC(=O)C2CC2)c1	14%	-4%	-6%	7%	-1%	2%
Cc1cc(C)c2c(c1)NC(C(=O)O)C1CC=CC21 (centres undefined)	2%	2%	4µM*	-10%	1%	7%
COc1ccc(-c2ccc(=O)n(CC(=O)Nc3ccc(C)cc3C)n2)cc1	5%[57.1 µM]	x	35%[57.1 µM]	10%	4%	x
CCCN(CCC)C1=N/C(=C\c2ccco2)C(=O)N1c1ccccc1	-10%	-1%	25µM*	-16%	20%	0%

Source: PubChem (National Center for Advancing Translational Sciences (NCATS))
